Among the data in PubChem BioAssay (NCI) are growth values, retold here.

SMILES strings stand for the structures. About 83,000 compounds went through this panel and 20% of them were active in at least one assay; those are over-represented in the sample as a whole.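 Each cell line was grown in a 96-well plate and treated with one concentration of compound for 48 hours. Values below 10 were considered active.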 Calls of active or inactive are those of the source.

The assay concerns HOP-92 NSCLC. As to the kind of experiment: NCI-60 one-dose screen, 48 h (100 = growth as untreated, 0 = no growth, -100 = all killed). Particulars: 10 µM unless noted. How it is done:
Growth inhibition of the HOP-92 human Non-Small Cell Lung tumor cell line is measured as a screen for anti-cancer activity. Cells are grown in 96 well plates and exposed to the test compound for 48 hours. Compounds are tested at a single concentration, which is 10^-5 M for most compounds. The reported endpoint is percent growth (GI% or GIPRCNT), where numbers from 0 - 100% represent growth inhibition, and numbers from -100% - 0 represent cell death. For example, a value of 40 represents 60% growth inhibition. A value of 0 means no net growth occurred over the course of the experiment. A value of -40 indicates 40% of cells at the beginning of the experiment died by the end of the experiment. A value of -100 means all cells are dead at the end of the experiment.
NCI-60 Human Tumor Cell Lines Screen was performed using the standard one-dose NCI protocol, which is described in more detail at https://dtp.cancer.gov/discovery_development/nci-60/default.htm.
Compounds with GIPRCNT values below 10 were considered active. Activity score was based on GIPRCNT using the following formula: […]
Score is 0 for GIPRCNT values of 100 or above, 50 for GIPRCNT values of 0, and 100 for GIPRCNT values of -100.
With `c1ccc(CNc2ccc3nc(CCC4CCCCC4)[nH]c3c2)cc1`, the growth was 44.7% (inactive).

For `Cc1ccc(/C=C/C(=O)c2ccc(NC(=O)CSc3nc4c([nH]3)c(=O)n(C)c(=O)n4C)cc2)c(C)c1`, the growth is -35.2% (active).

In the case of `CC(C)=CC(=O)N[C@@H]1CC2CCC3C(CC[C@@]4(C)C3CC[C@@H]4C(C)N(C)C)[C@@]2(C)C[C@@H]1O` (stereo not given in full), the growth was 40.6% (inactive).

Turning to `O=C1Nc2ccccc2C2c3cccn3-c3ccccc3N12` (stereo not given), the growth is 57.8% (inactive).

In the case of `O=C(c1ccc(F)c(Cl)c1)N1c2ccccc2Sc2ccccc21`, the growth is 37% (inactive).

For the compound `CC1COCC(C)N1C1=C(Cl)C(=O)c2ccccc2C1=O` (stereo not given), the growth was 53.4% (inactive).

On to `COc1ccc2cc(-c3ccc(-c4ccc(C(=N)N)s4)s3)ccc2c1`, for which the growth is 65.5% (inactive).

With `CC(O)c1ncc(/C=C2\SC(=S)N(Cc3ccccc3)C2=O)s1` (stereo not given), the growth was 73.4% (inactive).

For `CCCCCCCC/C=C\CCCCCCCCOc1ccccc1CC(=O)NCC[N+]1(C)CCCCC1`, the growth is 48.1% (inactive).

On to `COc1cc(-c2cc(-c3ccc(Nc4ncnc5cc(Cl)ccc45)cc3)nc(N3CCN(C)CC3)n2)cc(OC)c1OC`, for which the growth is 77.7% (inactive).

Consider `COC(=O)c1ccc2c(c1)c1c(C)c3ccncc3c(C)c1n2C`, for which the growth is 18.7% (inactive).

In the case of `CN(C)c1ccc(/C=C/C(=O)c2ccc(Nc3nc(Nc4ccc(F)cc4)nc(Nc4ccc(Cl)cc4)n3)cc2)cc1`, the growth is 51.3% (inactive).

For the compound `COc1ccc(/C=C/C(=O)c2ccc(Nc3nc(Nc4ccc(F)cc4)nc(Nc4ccc(Cl)cc4)n3)cc2)cc1`, the growth is 44.7% (inactive).

With `O=C1NC(=C(Cl)Cl)/C(=N/S(=O)(=O)NCCc2c[nH]c3ccccc23)N1`, the growth is 39% (inactive).

Turning to `N=C(N)SCc1cccc2c(CSC(=N)N)cccc12`, the growth was 83.8% (inactive).

On to `CCCCCCCCCCCCCCCCCCOc1ccccc1CC(=O)OCC[N+]1(C)CCOCC1`, for which the growth was 44.2% (inactive).

On to `C[C@@H]1CC[C@@]2(OC1)O[C@H]1C[C@H]3[C@@H]4CC=C5C[C@@H](O[C@@H]6O[C@H](CO)[C@@H](O[C@@H]7O[C@@H](CO)[C@H](O)[C@H]7O)[C@H](O)[C@H]6O[C@@H]6O[C@@H](C)[C@H](O)[C@@H](O)[C@H]6O)CC[C@]5(C)[C@H]4CC[C@]3(C)[C@H]1[C@@H]2C`, for which the growth is -67.2% (active).

For the compound `O=C(Nc1ccccc1)c1sc(-c2ccccc2)cc1O`, the growth is 77% (inactive).

Turning to `N#CCC1=NC(c2cccs2)=Nc2ccccc2S1`, the growth was 71.7% (inactive).

Regarding `Nc1ncnc2c1c(-c1ccc(Oc3ccccc3)cc1)nn2CC1SSCC1O` (stereo not given), the growth is 6.06% (active).

Consider `COc1ccc(Cc2cnc(NC(=O)c3sc4ccccc4c3Cl)s2)cc1`, for which the growth was 79.8% (inactive).

`O=C(CN1C(=O)/C(=C/c2ccco2)SC1=S)NCCc1c[nH]c2ccc(F)cc12`: the growth was 102% (inactive).

Turning to `C=C(CO)[C@@H]1CC[C@]2(COC3CCCCO3)CC[C@]3(C)[C@H](CC[C@@H]4[C@@]5(C)C=C(C=O)C(=O)C(C)(C)[C@@H]5CC[C@]43C)[C@@H]12` (stereo not given in full), the growth was -92.5% (active).

Turning to `c1ccc2cc(Cn3c[n+](Cc4ccc5ccccc5c4)c4ccccc43)ccc2c1`, the growth is -27.7% (active).

On to `C[C@@H]1O[C@@H](O[C@@H]2C[C@H](c3ccc4c(c3O)C(=O)C3=C(C4=O)[C@@]4(O)C(=O)C[C@](C)(O)C[C@@]4(O)C=C3)O[C@H](C)[C@H]2O)C[C@H](O)[C@@H]1O`, for which the growth was 120% (inactive).

With `O[C@@H](c1cc(C(F)(F)F)nc2c(C(F)(F)F)cccc12)[C@H]1CCCCN1`, the growth was 12.3% (inactive).

With `Cc1cc2nc(-c3c(-c4ccc(F)cc4)nc4sccn34)[nH]c2cc1C`, the growth was 86.1% (inactive).

With `COc1cc(C(=O)c2c(-c3ccccc3)oc3c(OC)cccc23)cc(OC)c1O`, the growth is 34.9% (inactive).

Turning to `CCOC(=O)c1c(C)nn(CC(O)c2ccccc2)c1NC(=O)Nc1cccc(F)c1` (stereo not given), the growth was 71.8% (inactive).

For `COc1ccc(Cc2nnc(Nc3nc4ccccc4s3)s2)cc1`, the growth was 85% (inactive).

For `Cc1ccc(S(=O)(=O)n2cc(C3C(Cl)C(=O)N3c3ccc(N4CCOCC4=O)cc3)c3ccccc32)cc1` (stereo not given), the growth was 49.8% (inactive).

For the compound `Oc1c(CN2CCCC2)cc(COCc2ccccc2)c2cccnc12`, the growth was 14.7% (inactive).

For the compound `COCCCOc1cc(C[C@@H](C[C@H](N)[C@@H](O)C[C@H](C(=O)NCC(C)(C)C(N)=O)C(C)C)C(C)C)ccc1OC`, the growth is 84.5% (inactive).

As for `CCn1cc(CNc2ccc(C(=O)Nc3cc4cc(OC)c(OC)cc4c(C)n3)cc2)c(C)n1`, the growth is 78.6% (inactive).

As to `FC(F)(F)c1[nH]ncc1-c1nc2c(N3CCCCC3)cc3[nH]ncc3c2c2c1CCCC2`, the growth is -10.2% (active).

As to `COc1ccc(OC)c(Nc2nnc(-c3ccc(Cl)cc3)o2)c1`, the growth was 100% (inactive).

As to `COc1ccc2nc3ccccc3c(NCc3ccccc3)c2c1`, the growth was -13.4% (active).

As to `CCN(CC)c1ccc(N2C(=O)/C(=C/c3cccs3)SC2=S)cc1`, the growth was 6.63% (active).

Regarding `Cc1[nH]c(C(=O)Nc2ccc(C(N)=O)cc2NC(C)C)c(Cl)c1Cl`, the growth is 72.7% (inactive).

As for `O=C(/C=C/c1ccc(Br)cc1)c1ccc(-n2cc(CN3CCN(c4cc5c(cc4F)c(=O)c(C(=O)O)cn5C4CC4)CC3)nn2)cc1`, the growth was 84.6% (inactive).
